From PubChem BioAssay
Several values for one entry are separate records, joined by “and”; a condition that tells them apart may be missing. Equal entries are not always repeated. Activity calls are given as the source filed them. Unless noted, how the calls were made is not given here.

What was measured:
[1] = liver-stage malaria parasite growth inhibition, primary screen, cell-based, HepG2, luciferase luminescence, HepG2 viability (AID 624349; in the data active means parasite load remaining mostly below about 12%, no sharp cut-off; inactive means mostly above about 10%;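 further: 100% = mean of DMSO negative control wells on the same plate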); details: P. berghei liver stage in HepG2, luciferase luminescence, concentration not given here; parasite load remaining: stronger effect = lower value; viability: measured here: HepG2 viability without parasites
[2] = Cy5 fluorescence interference with SSB-bound oligo, artefact control for HCV NS3 helicase inhibitor project, biochemical, NIH Clinical Collection, E. coli SSB (AID 743268)
[3] = tested on: Hepatitis C virus NS3 helicase; assay: HCV NS3 helicase inhibitors, primary screen, biochemical, fluorescence polarization, NIH Clinical Collection (AID 743270); details: NS3 helicase binding to Cy5-dT15 DNA, stronger effect = higher value, concentration not given here
[4] = biological target: Single-stranded DNA-binding protein (Escherichia coli (strain K12)) (UniProt P0AGE0); assay: E. coli SSB displacement from DNA, counter-screen for HCV NS3 helicase inhibitor project, biochemical, fluorescence polarization, NIH Clinical Collection (AID 743271; in the data active means inhibition above about 28%); details: stronger effect = higher value, concentration not given here
[5] = fluorescence interference in NS3h assay format, artefact control for HCV NS3 helicase inhibitor project, biochemical, NIH Clinical Collection (AID 743272); details: fluorescence interference counterscreen, stronger effect = lower value;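 further: HCV NS3 helicase with a Cy5 labelled single stranded DNA probe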
[6] = survival rescue of mitochondrial mutant cells in low glucose, primary screen, MELAS cybrids, Rieske KO mouse fibroblasts, CellTiter-Glo (AID 1508586;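 active means mean z-score across replicates of 1.96 or higher in either the MELAS or the Rieske mutant cell line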;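 further: z relative to plate mean and SD of compound and empty wells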)
F380Y = assay: modulators of BK channel variants, profiling panel, selectivity assay, cell-based, U2OS BacMam, thallium flux, beta subunits (AID 1259406;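 active means thallium flux through the channel raised or lowered by more than 3 SD from vehicle-only wells, actives on both sides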;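 further: initial slope of Thallos dye fluorescence rise after thallium is added; log ratio against the mean of 0.3% DMSO vehicle wells on the same plate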); details: at 30 µM
F380Y/beta1 = assay: as above; details: at 30 µM
F380Y/beta2Delta = assay: as above; details: at 30 µM
F380Y/beta4 = assay: as above; details: at 30 µM
[7] = biological target: Calcium-activated potassium channel subunit alpha-1 (Homo sapiens) + Leucine-rich repeat-containing protein 26 (Homo sapiens) (UniProt Q12791+Q2I0M4); assay: as above; details: F380Y/Slo1WT/gamma1, at 30 µM
R275C = assay: as above; details: at 30 µM
R275C/beta1 = assay: as above; details: at 30 µM
R275C/beta2Delta = assay: as above; details: at 30 µM
R275C/beta4 = assay: as above; details: at 30 µM
R275C/Slo1WT/beta2 = assay: as above; details: at 30 µM
[8] = sensitizers of A549 cells to miR-34 induction, primary screen, imaging, A549 dox-inducible miR-34, nuclei and caspase counts (AID 1347080;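 active means compounds whose cell count with miR-34 switched on is under 0.7 times the count with it off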); details: A549 miR-34 inducible, Hoechst nuclei count, 48 h
[9] = viability rescue of complex I mutant cybrids, primary screen, cell-based, galactose medium, ATP luminescence (AID 1645843;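 active means z-score of at least 1.8 in each of two replicates, scored against plate mean and spread of sample wells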;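 further: positive z means more ATP and so rescue of galactose-driven cybrid death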); details: complex I mutant cybrid cells, 72 h, stronger effect = higher value
[10] = modulation of C. elegans fzo-1 (AID 1259413);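 further: fzo-1 mutant C. elegans worms in liquid wells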; details: C. elegans fzo-1 modulator screen, mean read-out; stronger effect = higher value
[11] = tested on: Neuropilin-2 / VEGF-C interaction (human); assay: inhibitors of NRP2–VEGF-C binding, biochemical, microplate binding format, z-score (AID 743281); details: microplate NRP2/VEGF-C binding assay; stronger effect = lower value
[12] = MELAS cybrid survival, CellTiter-Glo 48 h, stronger effect = higher value
[13] = Rieske KO mouse fibroblast survival, CellTiter-Glo 72 h
[14] = stronger effect = lower value, cell number ratio, induced over uninduced
[15] = measured here: relative caspase fold change +Dox/-Dox
[16] = measured here: total cells with miR-34 induction, stronger effect = lower value
[17] = measured here: total cells without miR-34 induction

Chain of Calcium-activated potassium channel subunit alpha-1 (Homo sapiens) + Leucine-rich repeat-containing protein 26 (Homo sapiens) (Q2I0M4 whole entry, looked up, one chain of several): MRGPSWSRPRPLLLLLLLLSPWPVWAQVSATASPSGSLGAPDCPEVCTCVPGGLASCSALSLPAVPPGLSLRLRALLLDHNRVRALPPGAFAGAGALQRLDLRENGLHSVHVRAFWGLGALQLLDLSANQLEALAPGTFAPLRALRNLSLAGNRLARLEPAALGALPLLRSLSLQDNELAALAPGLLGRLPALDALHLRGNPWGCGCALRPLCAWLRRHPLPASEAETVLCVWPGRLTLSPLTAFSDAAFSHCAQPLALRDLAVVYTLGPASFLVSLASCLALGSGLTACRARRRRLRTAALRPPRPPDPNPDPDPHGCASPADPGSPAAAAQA

SMILES: CC(=O)O[C@@]12CO[C@@H]1C[C@H](O)[C@@]1(C)C(=O)[C@H](O)C3=C(C)[C@@H](OC(=O)[C@H](O)[C@@H](NC(=O)OC(C)(C)C)c4ccccc4)C[C@](O)([C@@H](OC(=O)c4ccccc4)[C@H]21)C3(C)C
- parasite load remaining [1]: 78.3% (inactive)
- viability [1]: 76.2%
- fluorescence ratio [2]: 0.95 (inactive)
- inhibition [3]: 5.15% (inactive)
- inhibition [4]: 9.14% (inactive)
- fluorescence ratio [5]: 0.93 (inactive)
- z-score [6, 12]: -2.05 (inactive)
- z-score [6, 13]: 0.54
- log fold change Tl+ flux (F380Y): -0.0323 (inactive)
- log fold change Tl+ flux (F380Y/beta1): -0.0744 (inactive)
- log fold change Tl+ flux (F380Y/beta2Delta): -0.0313 (inactive)
- log fold change Tl+ flux (F380Y/beta4): -0.0802 (inactive)
- log fold change Tl+ flux [7]: -0.035 (inactive)
- log fold change Tl+ flux (R275C): -0.041 (inactive)
- log fold change Tl+ flux (R275C/beta1): 0.104 (active)
- log fold change Tl+ flux (R275C/beta2Delta): 0.0412 (inactive)
- log fold change Tl+ flux (R275C/beta4): 0.0296 (inactive)
- log fold change Tl+ flux (R275C/Slo1WT/beta2): 0.000404 (inactive)

SMILES: C[C@H]1O[C@@H](O[C@H]2[C@@H](O)C[C@H](O[C@H]3[C@@H](O)C[C@H](O[C@H]4CC[C@@]5(C)[C@H](CC[C@@H]6[C@@H]5C[C@@H](O)[C@]5(C)C(C7=CC(=O)OC7)CC[C@]65O)C4)O[C@@H]3C)O[C@@H]2C)C[C@H](O)[C@@H]1O (some centres undefined)
- parasite load remaining [1]: -5.28% (inactive)
- viability [1]: 8.28%
- fluorescence ratio [2]: 0.93 (inactive)
- inhibition [3]: -1.36% (inactive)
- inhibition [4]: 4.86% (inactive)
- fluorescence ratio [5]: 0.99 (inactive)
- fold change [8, 14]: 0.475 (active)
- fold change [8, 15]: 1.15
- cell count [8, 16]: 266
- cell count [8, 17]: 560
- z-score [9]: -0.815 (inactive)
- log fold change Tl+ flux (F380Y): -0.0279 (inactive)
- log fold change Tl+ flux (F380Y/beta1): 0.0633 (inactive)
- log fold change Tl+ flux (F380Y/beta2Delta): 0.00458 (inactive)
- log fold change Tl+ flux (F380Y/beta4): -0.0566 (inactive)
- log fold change Tl+ flux [7]: -0.00567 (inactive)
- log fold change Tl+ flux (R275C): -0.0269 (inactive)
- log fold change Tl+ flux (R275C/beta1): -0.0167 (inactive)
- log fold change Tl+ flux (R275C/beta2Delta): -0.0151 (inactive)
- log fold change Tl+ flux (R275C/beta4): -0.0475 (inactive)
- log fold change Tl+ flux (R275C/Slo1WT/beta2): 0.0268 (inactive)

SMILES: CON=C(C(=O)N[C@@H]1C(=O)N2C(C(=O)O)=C(COC(N)=O)CS[C@H]12)c1ccco1
- parasite load remaining [1]: 58.2% (inactive)
- viability [1]: 88.2%
- fluorescence ratio [2]: 1.07 (inactive)
- inhibition [3]: -4.09% (inactive)
- inhibition [4]: 10.2% (inactive)
- fluorescence ratio [5]: 1 (inactive)
- fold change [8, 14]: 0.935 (inactive)
- fold change [8, 15]: 2.12
- cell count [8, 16]: 10600
- cell count [8, 17]: 11300
- z-score [9]: -0.2 (inactive)
- log fold change Tl+ flux (F380Y): 0.0216 (inactive)
- log fold change Tl+ flux (F380Y/beta1): 0.0158 (inactive)
- log fold change Tl+ flux (F380Y/beta2Delta): 0.00116 (inactive)
- log fold change Tl+ flux (F380Y/beta4): -0.0173 (inactive)
- log fold change Tl+ flux [7]: -0.0114 (inactive)
- log fold change Tl+ flux (R275C): -0.0247 (inactive)
- log fold change Tl+ flux (R275C/beta1): -0.0484 (inactive)
- log fold change Tl+ flux (R275C/beta2Delta): -0.0289 (inactive)
- log fold change Tl+ flux (R275C/beta4): 0.0531 (inactive)
- log fold change Tl+ flux (R275C/Slo1WT/beta2): 0.0179 (inactive)

SMILES: CC(=O)OCC(=O)[C@@]1(O)CC[C@H]2[C@@H]3CCC4=CC(=O)CCC4(C)[C@H]3[C@@H](O)CC21C (some centres undefined)
- mean signal [10]: 278 (inactive)

SMILES: C#C[C@]1(OC(C)=O)CC[C@H]2[C@@H]3CCC4=CC(=O)CC[C@@H]4[C@H]3CCC21C (some centres undefined)
- mean signal [10]: 228 (inactive)

SMILES: COc1cccc2c1C(=O)c1c(O)c3c(c(O)c1C2=O)C[C@@](O)(C(=O)CO)C[C@@H]3O[C@H]1C[C@H](N)[C@@H](O)[C@H](C)O1
- parasite load remaining [1]: -0.12% (inactive)
- viability [1]: 25.2%
- fluorescence ratio [2]: 0.11 (active)
- inhibition [3]: 4.36% (inactive)
- inhibition [4]: 17.6% (inactive)
- fluorescence ratio [5]: 0.41 (active)
- z-score [11]: -0.603 (inactive)
- mean signal [10]: 274 (inactive)

SMILES: COc1cc([C@@H]2c3cc4c(cc3[C@@H](O[C@@H]3O[C@@H]5CO[C@@H](C)O[C@H]5[C@H](O)[C@H]3O)[C@H]3COC(=O)[C@H]23)OCO4)cc(OC)c1O
- parasite load remaining [1]: 189% (inactive) and 77.5% (inactive) and 87.8% (inactive)
- viability [1]: 114% and 71.8% and 103%
- fluorescence ratio [2]: 1.02 (inactive)
- inhibition [3]: 0.66% (inactive)
- inhibition [4]: 2.76% (inactive)
- fluorescence ratio [5]: 1.01 (inactive)
- z-score [11]: -1.12 (inactive)
- mean signal [10]: 267 (inactive)
- fold change [8, 14]: 0.888 (inactive) and 1.07 (inactive)
- fold change [8, 15]: 1.6 and 0.504
- cell count [8, 16]: 2840 and 3400
- cell count [8, 17]: 3200 and 3170
- z-score [6, 12]: -0.423 (inactive) and -1.1 (inactive)
- z-score [6, 13]: -0.861 and 0.337
- z-score [9]: -2.08 (inactive)

SMILES: CN1CCc2cc(Cl)c(O)cc2[C@@H](c2ccccc2)C1
- parasite load remaining [1]: 38.6% (inactive)
- viability [1]: 72.6%
- fluorescence ratio [2]: 0.96 (inactive)
- inhibition [3]: -5.46% (inactive)
- inhibition [4]: -6.69% (inactive)
- fluorescence ratio [5]: 1.01 (inactive)
- z-score [11]: -1.33 (inactive)
- mean signal [10]: 255 (inactive)
- fold change [8, 14]: 0.95 (inactive) and 0.955 (inactive)
- fold change [8, 15]: 1.25 and 1.04
- cell count [8, 16]: 9640 and 8960
- cell count [8, 17]: 10100 and 9370
- z-score [9]: -0.095 (inactive) and 0.675 (inactive)

SMILES: CCCN1CC(CSC)CC2c3cccc4[nH]cc(c34)CC21 (centres undefined)
- outcome [11]: inactive
- mean signal [10]: 184 (inactive)
- fold change [8, 14]: 0.922 (inactive)
- fold change [8, 15]: 1.17
- cell count [8, 16]: 9040
- cell count [8, 17]: 9810
- z-score [9]: -0.235 (inactive)

SMILES: CC1(C)O[C@@H]2C[C@H]3[C@@H]4CCC5=CC(=O)C=CC5(C)[C@@]4(F)[C@@H](O)CC3(C)C2(C(=O)CO)O1 (some centres undefined)
- mean signal [10]: 258 (inactive)

SMILES: CCCCC(=O)O[C@H]1CC[C@H]2[C@@H]3CCc4cc(O)ccc4[C@H]3CCC12C (some centres undefined)
- mean signal [10]: 242 (inactive)

SMILES: CC12C=CC(=O)C=C1CC[C@@H]1[C@@H]2C(=O)CC2(C)[C@H]1CC[C@]2(O)C(=O)CO (some centres undefined)
- mean signal [10]: 237 (inactive)

SMILES: CC[C@@H]1C(=O)OC[C@@H]1Cc1cncn1C
- fluorescence ratio [2]: 0.93 (inactive)
- inhibition [3]: -5.94% (inactive)
- inhibition [4]: 1.44% (inactive)
- fluorescence ratio [5]: 0.86 (inactive)
- z-score [11]: -0.47 (inactive)
- mean signal [10]: 280 (inactive)
